High-throughput results: PubChem BioAssay, National Center for Advancing Translational Sciences (NCATS)
TDP1 block = qHTS Assay for Inhibitors of Tyrosyl-DNA Phosphodiesterase (TDP1). Potency, µM (highest dose often 130 µM), for the others: at the highest dose activity change, negative = inhibition, most hits filed as inhibitors. Tyrosyl-DNA phosphodiesterase 1 (Homo sapiens), Q9NUW8. AID 485290, 2010. recombinant TDP1, AlphaScreen DNA substrate cleavage. 350,000 tested, 0.28% active; further: on the % scale 0 is the no-effect control and ±100 the full control effect; nearly all actives have a fitted effect of over 40% in size
Target sequence (Q9NUW8 whole entry, looked up): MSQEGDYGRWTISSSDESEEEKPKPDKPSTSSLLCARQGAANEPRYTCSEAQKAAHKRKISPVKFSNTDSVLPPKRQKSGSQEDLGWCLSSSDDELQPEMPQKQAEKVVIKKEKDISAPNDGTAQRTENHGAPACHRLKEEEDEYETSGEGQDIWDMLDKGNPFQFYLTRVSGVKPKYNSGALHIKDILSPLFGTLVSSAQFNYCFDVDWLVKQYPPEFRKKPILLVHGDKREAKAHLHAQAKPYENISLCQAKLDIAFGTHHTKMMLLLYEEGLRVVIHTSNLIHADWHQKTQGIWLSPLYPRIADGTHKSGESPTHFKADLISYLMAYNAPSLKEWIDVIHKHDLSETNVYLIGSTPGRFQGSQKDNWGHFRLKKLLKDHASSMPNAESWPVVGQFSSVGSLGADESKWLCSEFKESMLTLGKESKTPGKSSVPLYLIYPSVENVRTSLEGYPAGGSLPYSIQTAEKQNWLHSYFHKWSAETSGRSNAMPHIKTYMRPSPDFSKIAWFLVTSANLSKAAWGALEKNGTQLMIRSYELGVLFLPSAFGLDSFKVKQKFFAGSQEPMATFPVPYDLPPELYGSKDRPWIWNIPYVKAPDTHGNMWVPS
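Compounds were preincubated with Tdp1 (1 nM final) for 15 min at room temperature before substrate (15 nM final) started a 5 min reaction; beads (10 ug/ml final) were then added for 10 min before AlphaScreen detection.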
DT40 TDP1 no CPT = qHTS for Inhibitors of human tyrosyl-DNA phosphodiesterase 1 (TDP1): qHTS in cells in absence of CPT; DT40 Tdp1-/- hTDP1 cells, no CPT, ATP luminescence, 48 h; Potency, µM (highest dose often 46.2 µM), for the others: at the highest dose activity change, negative = growth inhibition, most hits filed as inhibitors; 420,000 tested, 15% active; further: on the % scale 0 is the no-effect control and ±100 the full control effect; nearly all actives have a fitted effect of over 55% in size
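Compound effects on proliferation are scored in DT40 Tdp1-/-;hTDP1 cells in the absence of CPT. ATP levels (CellTiter-Glo luminescence) are recorded after a ≥48 hr, 37 °C incubation.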
ClpP mod = qHTS Assay for Activators of ClpP; ATP-dependent Clp protease proteolytic subunit (Bacillus subtilis (strain 168)), P80244; purified B. subtilis ClpP, FRET peptide cleavage, 20 min; Potency, µM (highest dose often 57.5 µM), inactives show at the top dose activity change, negative = active; 340,000 tested, 1.9% active; AID 651965, 2013; active means well fitted falling curve with a large enough effect; inconclusive means small, poorly fitted or top-dose-only effect; inactive means no such curve, though single readings can be large or run the other way; further: the source files actives as falling curves though it sought activators and does not explain the sign; nearly all actives have a fitted effect of over 65% in size
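ClpP 10 microg/mL final, pH 8 Tris/KCl buffer with BSA, glycerol, Tween-20; compound pinned in; FRET-FV substrate; RT 20 min; Ex320/Em430; ΔFRET vs ADEP 5.8 microM, DMSO, no enzyme.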
DT40 TDP1 CPT = qHTS for Inhibitors of human tyrosyl-DNA phosphodiesterase 1 (TDP1): qHTS in cells in presence of CPT. chicken DT40 Tdp1-/-;hTDP1 cells + 20 nM CPT, ATP luminescence, 48 h. Potency, µM (series often up to 46.2 µM), without a hit: top-dose activity change, negative = growth inhibition, actives largely listed as inhibitors. 420,000 tested, 12% active; further: on the % scale 0 is the no-effect control and ±100 the full control effect; nearly all actives have a fitted effect of over 55% in size
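Chicken DT40 Tdp1-/- cells stably complemented with human TDP1 were seeded at 400 cells/well in medium containing 20 nM camptothecin, exposed to pin-transferred compounds, and grown at 37 °C for at least 48 hr. Viability was read as ATP luminescence.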
* hit, by the source's call; u = inconclusive; x = not tested or not shown; ! = not active in a repeat; [ ] = remark or other dose. Sampled rows, rich in hits. Any-hit rate of the full collection: about 17%. Unless noted, the call rests on the fitted dose curve; in most records, active means well fitted curve in the direction sought with a large enough effect; inconclusive means small, poorly fitted or top-dose-only effect, or another doubt; inactive means no such curve, though single readings can be large; an effect the other way counts as inactive or inconclusive. Potency means the concentration at half of the fitted maximal effect.

SMILES	TDP1 block	DT40 TDP1 no CPT	ClpP mod	DT40 TDP1 CPT
C#C[C@]1(O)CC[C@H]2[C@@H]3CCC4=CC(=O)CCC4(C)[C@H]3CCC21C (some centres not stated)	6%	x	x	x
C=CCNC(=O)c1c(N)n(CCN2CCOCC2)c2nc3ccccc3nc12	-1%	-23%	u	-9%
CCCN(CCC)C(=O)Cc1c(-c2ccc(Cl)cc2)nc2ccc(Cl)cn12	x	u	x	-8%
COCCN(CCOC)S(=O)(=O)c1ccc(C(=O)Nc2sc3c(c2C(N)=O)CCCC3)cc1	0%[12.3 µM]	u	-7%	u
CC1CCC2C(C)C(=O)OC3OC4(C)CCC1C32OO4 (configuration not stated)	3%[56.1 µM]	0.84µM*!	x	u
Fc1ccccc1CSc1ncnc2c1ncn2C1CCCO1 (configuration not stated)	x	u	x	-30%
NC(Cc1ccc(C(F)(F)F)cc1)c1csc(Nc2nncc3ccccc23)n1 (configuration not stated)	x	21µM*	-5%	13µM*
c1ccc(OCc2ccc(CCCN3CCOCC3)cc2)cc1	0%	21µM*	-1%	u
CC1Cc2cc3c(cc2C(c2ccc(N)cc2)=NN1)OCO3 (configuration not stated)	13%	x	x	x
O=Cc1ccccc1	14%	16%	1%	4%
C=CCn1c(O)c(C(C)=NCCC(c2ccccc2)c2ccccc2)c(=O)[nH]c1=O	0%	16µM*	4%	21µM*
COC(=O)C(O)(c1ccc(N(C)C)cc1)C(F)(F)F (configuration not stated)	0%	0%	-1%	0%
Cc1ccc(-c2nc3ccc(Cl)cn3c2Nc2ccccc2C)s1	8%	16µM*	12%	21µM*
Cc1[nH]c2ccc(O)cc2c1CCN	7%[56.1 µM]	0%	-28%	3%
Oc1ccccc1-[n+]1c(-c2ccccc2)cc(-c2ccccc2)cc1-c1ccccc1	x	2.3µM*	2%	1.3µM*
COc1ccc(CCNC(=O)COC(=O)Cc2ccccc2)cc1	-3%	u	-1%	-5%
Nc1c(C(=O)NCC2CCCO2)c2nc3ccccc3nc2n1Cc1ccco1 (configuration not stated)	6%	u	x	u
COCc1c(C(=O)N2CCC(c3ccccc3)CC2)cnn1-c1nccc(-c2cc(C)sc2C)n1	x	u	x	-11%[9.04 µM]
COc1ccc(-n2nc(C(=O)NCC(=O)N3CCC4(CC3)OCCO4)c3ccccc3c2=O)cc1OC	-2%	-17%	x	-4%
CC(=O)O[C@H]1CC[C@@]2(C)C(=CC[C@H]3[C@@H]4CC[C@H](C(C)=O)[C@@]4(C)CC[C@@H]32)C1	x	16µM*!	1%	u
Cc1sc2ncnc(SCC(=O)Nc3ccc(S(=O)(=O)N4CCOCC4)cc3)c2c1C	0%	29µM*	x	23µM*
CC1N=C(c2ccccc2)c2cc(Br)ccc2NC1=O (configuration not stated)	x	18µM*	x	u
CC1COC2=C1C(=O)C(=O)c1c2ccc2c1CCCC2(C)C (configuration not stated)	20%	13µM*	x	u
COc1ccc(N2CCN(C(=O)C3CCCN(S(=O)(=O)c4ccc5c(c4)CCCN5C(C)=O)C3)CC2)cc1 (configuration not stated)	-1%	2.3µM*	-1%	4.1µM*
CCCCn1c(=O)c(C(=O)NCc2ccco2)c(O)c2ccccc21	3%	u	x	u
SMILES	TDP1 block	DT40 TDP1 no CPT	ClpP mod	DT40 TDP1 CPT
COC(=O)C(O)(c1ccc(N(C)C(=O)c2cccs2)cc1)C(F)(F)F (configuration not stated)	3%	u	x	3.3µM*
O=C1/C(=C\c2ccccc2)C2OCC=C3CN4CCC56c7ccccc7N1C5C2C3CC46 (configuration not stated)	x	u	1%	21µM*
CCOP(=O)(c1ccccc1)c1nc(-c2ccc(F)cc2)oc1N1CCCCC1 (configuration not stated)	2%	21µM*	u	13µM*
CNC(=O)Oc1ccccc1C1CCCCC1	x	-22%	x	u
NC1(c2ccccc2Cl)CCCCC1=O (configuration not stated)	5%	x	x	x
CCOC(=O)[C@]12Cc3ccc(C)cc3[C@H]1N(C1CCCCC1)C(=O)c1cc(OC)ccc12	x	2.9µM*	-2%	2.9µM*
CCCCCCCCCC(=O)O[C@H]1CC[C@H]2[C@@H]3CCC4=CC(=O)CC[C@]4(C)[C@H]3CC[C@]12C	-11%	0%	x	4%
O=C(Nc1ncccc1O)c1ccc(S(=O)(=O)NCc2ccco2)cc1	x	23µM*	-1%	21µM*
Cc1ccc2c(c1)C1CN(C)CCC1N2C(=O)c1cn(-c2ccccc2)nc1-c1ccccc1 (configuration not stated)	5%	16µM*	2%	u
C[C@H]1CNC(=O)c2c(C(=O)Nc3cccc(Cl)c3)ncn21	x	u	u	-7%
Oc1c(Cl)cccc1Cc1cc(Cl)cc(Cl)c1O	x	21µM*	x	u
Oc1ccc(O)c2c1C1(Cl)C(Cl)=C(Cl)C2(Cl)C1(Cl)Cl	x	16µM*	x	23µM*
COc1ccc(/C=N\N=C(N)N)cc1	3%	16µM*	x	u
CCCC/C(C)=C/[C@@H](NP(=O)(c1ccccc1)c1ccccc1)c1ccccc1	1%	16µM*	-2%	u
Cc1c(CCN)ccc2c1[nH]c1ccccc12	x	29µM*	-24%	u
COC(=O)[C@@H]1N=C(c2ccc(OC)cc2)O[C@]12C(=O)N(Cc1ccccc1)c1ccccc12	x	u	-3%	u
CC(C)c1ccc(NC(=O)C2CCC(CNS(=O)(=O)c3ccc4c(c3)CCCC(=O)N4)CC2)cc1 (configuration not stated)	-3%	16µM*	-3%	13µM*
OCCN1CCN(CC/C=C2/c3ccccc3Sc3ccc(Cl)cc32)CC1	x	23µM*	-4%	u
C#CCN1CC(=O)N(COC(=O)[C@@H]2[C@@H](C=C(C)C)C2(C)C)C1=O	6%	x	x	x
COc1cccc(-n2c(C)nc3ccccc3c2=O)c1	0%	-12%	-4%	-29%
CC(C)(OO)c1ccccc1	6%	x	x	x
CSCCC(c1nnnn1Cc1ccccc1)N1CCC2(CC1)C(=O)NCN2c1ccccc1 (configuration not stated)	x	21µM*	0%	15µM*
